# Results published in PubChem BioAssay (NCI).
# This is part of a sample that, as a whole, favours compounds with a hit. Of some 83,000 tested, about 20% had one in any assay.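 Compound tested at a single concentration for 48 hours in 96-well plates; a percent growth value below 10 was scored as active.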 A number with no mark means an inactive call. Calls of active or inactive are those of the source.
# Key:
# Test in all cases: NCI-60 one-dose screen, 48 h (100 = growth as untreated, 0 = no growth, -100 = all killed)
# Settings in all cases: 10 µM unless noted
# T-47D breast = system: T-47D breast
# BT-549 breast = system: BT-549 breast
# MDA-MB-435 melanoma = system: MDA-MB-435 melanoma
# SW-620 colon = system: SW-620 colon
# MCF7 breast = system: MCF7 breast
# HCT-116 colon = system: HCT-116 colon
# HCC-2998 colon = system: HCC-2998 colon
# KM12 colon = system: KM12 colon
SMILES,growth (T-47D breast),growth (BT-549 breast),growth (MDA-MB-435 melanoma),growth (SW-620 colon),growth (MCF7 breast),growth (HCT-116 colon),growth (HCC-2998 colon),growth (KM12 colon)
CC(C)c1[nH]ncc1-c1nc2ccc3[nH]ncc3c2c2c1CCCC2,46.8%,27.4%,53.8%,15.9%,20.4%,12.2%,53.5%,17.4%
O=NN(CC(=O)NNc1ccccc1)CC(=O)NNc1ccccc1,46.6%,103%,30.5%,31.1%,69.5%,57%,68.9%,37.9%
CCOc1cccc(/C=N/NC(=O)c2ccc(Nc3ccnc(C(F)(F)F)c3)cc2)c1O,3.07% (active),14.6%,40.2%,32.1%,-1.78% (active),7.55% (active),35.3%,24.8%
c1ccc2c(Cc3csc4ccccc34)csc2c1,78.9%,92.2%,-9.16% (active),62.6%,68.4%,78%,85.3%,75.8%
CC(C)c1ccc(Cn2ccc3c4c(N)nc(NC5CC5)nc4ccc32)cc1,-54.8% (active),-71.2% (active),-97% (active),-82.6% (active),-82% (active),-82.8% (active),-78.6% (active),-79.2% (active)
COc1ccc(C2CC(c3cccc(Nc4ccnc5cc(Cl)ccc45)c3)=NN2c2ccccc2)cc1 (stereo unspecified),50.8%,63%,-9.41% (active),36.8%,47.6%,65.5%,54.1%,27.1%
O=c1[nH]c2ccccc2n2cc3cccnc3c12,81%,111%,12.5%,31.5%,32.2%,33%,82.1%,52.6%
COc1ccc(NC(=O)/C=C/c2ccc(NC(=O)N3CCCC3)cc2)cn1,99.9%,97.4%,103%,106%,91.7%,103%,111%,103%
COc1ccc(-n2nc(C(=O)NCC(=O)Nc3nc4cc(OC)ccc4s3)c3ccccc3c2=O)cc1,17%,-23.4% (active),42.5%,47.6%,-6.52% (active),2.56% (active),55.8%,18.2%
CC(=O)c1ccc(Nc2nc(Cl)nc(Oc3c(Cl)cccc3Cl)n2)cc1,79.8%,84.7%,89.9%,88.6%,74.9%,84.9%,106%,98%
[Ag].[Ag].[NH-]S(=O)(=O)c1ccc(N=Nc2cc(N=Nc3ccc(S([NH-])(=O)=O)cc3)c3c(NC(=O)C(Cl)Cl)cccc3c2OC(=O)C(Cl)Cl)cc1.[c-]1nccs1.[c-]1nccs1,7.8% (active),104%,87.2%,58.7%,50.8%,65.4%,99.1%,80.9%
COc1ccc(NC(=O)C2c3ccccc3C(=O)N(CC(C)C)C2c2cccs2)cc1 (stereo unspecified),102%,98.9%,103%,92%,82.3%,93.3%,93.3%,97.5%
CCN(CC)CCCC(C)Nc1cnc(C(=O)Nc2cccc3ccc(OC)nc23)cn1 (stereo unspecified),83.9%,83.2%,-58.2% (active),2.12% (active),20.1%,-36% (active),90.9%,36.3%
CCCCCCCCCCCCCCCCCC1=NC(C)(C)CN1C(C)(C)CO,-19.5% (active),64.7%,-68.7% (active),-100% (active),-81% (active),-100% (active),-100% (active),-100% (active)
COC(=O)C(C)NC1=C(Cl)C(=O)C(NC(C)C(=O)OC)=C(Cl)C1=O (stereo unspecified),96.6%,99.4%,75.7%,104%,82.2%,97.9%,106%,96.8%
CC1(C)CC[C@]2(C(=O)N3CCNCC3)CC[C@]3(C)C(=CC[C@@H]4[C@@]5(C)CCC(=O)C(C)(C)[C@@H]5CC[C@]43C)[C@@H]2C1,102%,106%,105%,106%,98.6%,101%,106%,111%

SMILES,growth (T-47D breast),growth (BT-549 breast),growth (MDA-MB-435 melanoma),growth (SW-620 colon),growth (MCF7 breast),growth (HCT-116 colon),growth (HCC-2998 colon),growth (KM12 colon)
COc1cc(C2=NOC(c3cc(OC)c(OC)c(OC)c3)C2)ccc1OCCCCOc1cc2c(cc1OC)C(=O)N1CCC[C@H]1C=N2 (stereo partly specified),-11.9% (active),-96.8% (active),-74.1% (active),-31.7% (active),-5.09% (active),2.63% (active),-57.4% (active),-24.3% (active)
O=C(Nc1ccc(Oc2ccc(Nc3nc4ccccc4s3)cc2)cc1)Nc1ccc(Cl)c(C(F)(F)F)c1,3.71% (active),-1.46% (active),0.432% (active),8.67% (active),4.73% (active),0.0223% (active),2.48% (active),0.448% (active)
COc1ccc(C2=CC(c3ccc(OC)cc3Br)N3C=CSC3=N2)cc1 (stereo unspecified),54.6%,30.7%,4.2% (active),27.3%,10.5%,-100% (active),59.7%,24.1%
CC1CCN(Cc2ccc(NC(=O)c3cc4ccc5cccnc5c4[nH]3)cc2)CC1,38.4%,42.8%,-67.6% (active),28.1%,27.2%,13.6%,17.5%,15.1%
C/C(=N\NC(=S)N1CCCCC1)c1ccccn1,17.9%,29.4%,14.6%,21.9%,12.8%,13.3%,34.8%,13%
O=C1C(Cl)=C(N/N=c2/[nH][nH]/c(=N/NC3=C(Cl)C(=O)c4ccccc4C3=O)c3ccccc23)C(=O)c2ccccc21,15.3%,83.1%,102%,60.6%,54%,61.8%,93.9%,18.5%
Cc1c(O)c(=O)n(-c2ccccc2)n1C,99.5%,109%,109%,114%,101%,109%,97.3%,105%
COc1cc(Cn2c(-c3ccccc3)cc3c2-c2oncc2CC3)cc(OC)c1OC,38.1%,41.2%,-58.1% (active),24.3%,14.1%,25.3%,42.7%,26.2%
COc1cccc(/C=N/N=C(N)N)c1,97.5%,114%,114%,98%,100%,99.9%,107%,96.4%
CC(C)NC(=O)OCC#CCOC(=O)NC(C)C,99.2%,95.7%,110%,109%,94.4%,95.4%,103%,106%
CCOC(=O)Nc1ccc2nc(-c3cscn3)[nH]c2c1,44.5%,48.6%,-40.5% (active),19.8%,34%,21.6%,65.7%,34.3%
Cc1ccc(NC(=O)c2[nH]c(SCCN(C)C)nc2-c2ccc(F)cc2)cc1Nc1ccc2ncn(C)c(=O)c2c1,76.8%,85.2%,44.6%,51.8%,70%,21%,49.9%,49.6%
CC(=O)Nc1ccc(Cl)cc1Cl,103%,120%,96%,116%,100%,105%,106%,112%
COc1ccc2nc(C)cc(Nc3ccccc3O)c2c1,44%,35%,64.4%,82%,67.7%,29.9%,112%,86.9%
CCc1ccc(-c2ccc(NC3CCCCCC3)nn2)cc1S(N)(=O)=O,103%,103%,106%,98.8%,95.2%,103%,102%,110%
COc1ccc2[nH]c(O)c(/C=c3/ccc4c(c3)N=C(c3ccc(C(F)(F)F)cc3)N=4)c2c1,57.4%,81.2%,76.5%,86.4%,45.1%,56%,97.7%,75.1%
